Results filed as inconclusive are left out. Calls of active or inactive are those of the source. Unless noted, calls come from the whole dose curve; as a rule, active = well fitted curve in the direction sought with a large enough effect; inconclusive = small, poorly fitted or top-dose-only effect, or another doubt; inactive = no such curve, though single readings can be large; an effect the other way counts as inactive or inconclusive.
Experiments:
[1] = target: Protein phosphatase 1D (Homo sapiens) (UniProt O15297); assay: Rhodamine-PBP qHTS Assay for Modulators of WT P53-Induced Phosphatase 1 (WIP1) (AID 1347425); conditions: recombinant WIP1, Rhodamine-PBP phosphate fluorescence, real-time; series mostly up to 57.5 µM; note: % of control where 0% means no effect
Protein phosphatase 1D (Homo sapiens), sequence (O15297 whole entry, looked up): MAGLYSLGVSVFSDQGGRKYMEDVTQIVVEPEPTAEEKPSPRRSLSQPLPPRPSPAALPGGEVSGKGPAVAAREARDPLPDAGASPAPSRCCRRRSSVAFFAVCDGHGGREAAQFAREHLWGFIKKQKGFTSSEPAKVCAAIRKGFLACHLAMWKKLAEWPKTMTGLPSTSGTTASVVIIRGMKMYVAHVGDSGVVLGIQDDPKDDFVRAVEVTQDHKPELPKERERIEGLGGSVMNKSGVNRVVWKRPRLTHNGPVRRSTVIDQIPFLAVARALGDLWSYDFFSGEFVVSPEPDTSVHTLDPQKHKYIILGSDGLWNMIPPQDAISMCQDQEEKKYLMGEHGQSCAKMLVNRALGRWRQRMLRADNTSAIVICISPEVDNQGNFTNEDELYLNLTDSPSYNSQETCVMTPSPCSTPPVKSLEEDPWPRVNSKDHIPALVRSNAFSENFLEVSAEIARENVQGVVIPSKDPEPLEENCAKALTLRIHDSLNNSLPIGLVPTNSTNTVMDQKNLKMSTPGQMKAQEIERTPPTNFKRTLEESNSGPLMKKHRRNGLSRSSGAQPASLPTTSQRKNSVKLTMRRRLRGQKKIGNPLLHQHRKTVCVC
Method in brief: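 Read-out: Rhodamine-PBP fluorescence (ex 525/em 598 nm) for released Pi, read each minute for 11 min after adding 10 uM VEPPL-pS-QETFS; signal taken as f1 minus pre-substrate f0. Enzyme 5 nM WIP1 with 1 hr room-temperature compound preincubation.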

[2] = A High-Content qHTS Against Drug Library for the Identification of Small Molecules that Inhibit DYT1 Early Onset Primary Dystonia-Associated Cell Pathology (AID 1645839; calls by dose curve); conditions: HEK293 Flp-In EGFP-delE TorsinA, punctate imaging, 48 h; series mostly up to 46.1 µM
Method in brief: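 In this high-content image screen, delE TorsinA mislocalization in inducible Flp-In 293 cells is scored as %pathology, with cell count serving as the counterscreen. Compound exposure lasts 48 h under tetracycline induction in reduced-serum medium.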

[3] = qHTS Assay for Identifying Gametocytocidal Compounds (AID 743244); note: potency is the fitted concentration of half-maximal effect;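 for max response: % is set by controls: 0 for no effect and ±100 for the full control effect; actives lower the fluorescent signal which means gametocytes are killed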; conditions: P. falciparum 3D7 stage III-V gametocytes, alamarBlue, 72 h; max response: hits give low values
Method in brief: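 P. falciparum 3D7 stage III–V gametocytes (20,000 cells/well) were exposed to compounds for 72 h at 37 °C, 5% CO2. AlamarBlue was then added for 24 h; decreased resorufin fluorescence (Ex 525/Em 598 nm) indicated loss of viability.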

astro = assay: Drug repurposing screens with cells derived from glioblastoma tumor samples (AID 1345199); conditions: viability, ATP luminescence, 48 h; series mostly up to 45.9 µM; note: % is set by controls: 0 for no effect and ±100 for the full control effect; nearly all actives have a fitted effect of over 40% in size
Method in brief: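 Four patient lines of CD133+ GBM neurospheres were screened at several concentrations; hits were retested in those lines plus three slower-growing GBM lines, using 48-hour treatment and ATP-based viability.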

3D7 = assay: qHTS profiling for inhibitors of Plasmodium falciparum proliferation (AID 504749); note: nearly all actives have a fitted effect of over 60% in size; note: potency is the fitted concentration of half-maximal effect; conditions: P. falciparum in erythrocytes, SYBR Green DNA, 72 h; series mostly up to 28.7 µM
Method in brief: (§1)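 Infected RBCs, 0.3% parasitemia/2.5% Hct final; cpd 72 h, 37 C, 5% CO2; lysis buffer with saponin/triton/SYBR Green I, o/n RT dark; FI 485/535; norm. to artemisinin (0.29 uM) and DMSO.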

7G8 = assay: as above; conditions: P. falciparum in erythrocytes, SYBR Green DNA, 72 h; series mostly up to 28.7 µM
Method in brief: as §1

AS120 = assay: as above; conditions: P. falciparum in erythrocytes, SYBR Green DNA, 72 h; series mostly up to 28.7 µM
Method in brief: as §1

CP185 = assay: as above; conditions: P. falciparum in erythrocytes, SYBR Green DNA, 72 h; series mostly up to 28.7 µM
Method in brief: as §1

CP192 = assay: as above; conditions: P. falciparum in erythrocytes, SYBR Green DNA, 72 h; series mostly up to 28.7 µM
Method in brief: as §1

CP194 = assay: as above; conditions: P. falciparum in erythrocytes, SYBR Green DNA, 72 h; series mostly up to 28.7 µM
Method in brief: as §1

CP201 = assay: as above; conditions: P. falciparum in erythrocytes, SYBR Green DNA, 72 h; series mostly up to 28.7 µM
Method in brief: as §1

CP203 = assay: as above; conditions: P. falciparum in erythrocytes, SYBR Green DNA, 72 h; series mostly up to 28.7 µM
Method in brief: as §1

CP247 = assay: as above; conditions: P. falciparum in erythrocytes, SYBR Green DNA, 72 h; series mostly up to 28.7 µM
Method in brief: as §1

CP286 = assay: as above; conditions: P. falciparum in erythrocytes, SYBR Green DNA, 72 h; series mostly up to 28.7 µM
Method in brief: as §1

CP291 = assay: as above; conditions: P. falciparum in erythrocytes, SYBR Green DNA, 72 h; series mostly up to 28.7 µM
Method in brief: as §1

DFO2036 = assay: as above; conditions: P. falciparum in erythrocytes, SYBR Green DNA, 72 h; series mostly up to 28.7 µM
Method in brief: as §1

DIV30 = assay: as above; conditions: P. falciparum in erythrocytes, SYBR Green DNA, 72 h; series mostly up to 28.7 µM
Method in brief: as §1

GB4 = assay: as above; conditions: P. falciparum in erythrocytes, SYBR Green DNA, 72 h; series mostly up to 28.7 µM
Method in brief: as §1

PC49 = assay: as above; conditions: P. falciparum in erythrocytes, SYBR Green DNA, 72 h; series mostly up to 28.7 µM
Method in brief: as §1

W2 = assay: as above; conditions: P. falciparum in erythrocytes, SYBR Green DNA, 72 h; series mostly up to 28.7 µM
Method in brief: as §1

CCN(CC)c1ccc(C(=C2C=CC(=[N+](CC)CC)C=C2)c2cc(S(=O)(=O)O)ccc2S(=O)(=O)[O-])cc1
inactive: outcome [1] | outcome [2]

CS(=O)(=O)c1ccc(-c2cn3ccccc3n2)cc1
inactive: outcome [1] | outcome [2]

CCNC(=O)[C@@H]1CCCN1C(=O)[C@H](CCCN=C(N)N)NC(=O)[C@H](CC(C)C)NC(=O)[C@@H](CC(C)C)NC(=O)[C@H](Cc1ccc(O)cc1)NC(=O)[C@H](CO)NC(=O)[C@H](Cc1c[nH]c2ccccc12)NC(=O)[C@H](Cc1cnc[nH]1)NC(=O)[C@@H]1CCC(=O)N1
inactive: max response [3] 2.85% | Potency (astro)

Nc1ccc(N)c([N+](=O)[O-])c1
active: Potency [3] 39.8 µM
inactive: Potency (astro)

O=C(CC1NCCC[C@H]1O)Cn1cnc2cc(Br)c(Cl)cc2c1=O (stereo not given in full)
active: Potency (3D7) 1 µM | Potency (7G8) 1 µM | Potency (AS120) 2 µM | Potency (CP185) 2.82 µM | Potency (CP192) 3.38 µM | Potency (CP194) 4.78 µM | Potency (CP201) 3.38 µM | Potency (CP203) 3.38 µM | Potency (CP247) 2.24 µM | Potency (CP286) 2 µM | Potency (CP291) 2.69 µM | Potency (DFO2036) 2.82 µM | Potency (DIV30) 3.38 µM | Potency (GB4) 1.9 µM | Potency (PC49) 1.78 µM | Potency (W2) 0.675 µM

CCCCC(=O)N(Cc1ccc(-c2ccccc2-c2nn[nH]n2)cc1)C(C(=O)O)C(C)C (stereo not given)
active: Potency (7G8) 11.2 µM | Potency (GB4) 13.5 µM | Potency (W2) 15.1 µM
inactive: Potency (3D7) | Potency (AS120) | Potency (CP185) | Potency (CP192) | Potency (CP194) | Potency (CP201) | Potency (CP203) | Potency (CP247) | Potency (CP286) | Potency (CP291) | Potency (DFO2036) | Potency (DIV30) | Potency (PC49)
